Screening data deposited in PubChem BioAssay by National Center for Advancing Translational Sciences (NCATS).
This is a sample that favours compounds with a hit; in the whole collection about 6.2% have one here.
RORg inh = blocks mouse ROR gamma transcriptional activity | Drosophila S2 Gal4-RORgamma UAS-luciferase reporter, 20 h | Potency, µM (series often up to 53.6 µM), most hits filed as inhibitors | P51450 | AID 2551 | 5.4% of 310,000 active; further: nearly all actives have a fitted effect of over 60% in size
Target sequence (P51450 whole entry, looked up, the tested form may be a part): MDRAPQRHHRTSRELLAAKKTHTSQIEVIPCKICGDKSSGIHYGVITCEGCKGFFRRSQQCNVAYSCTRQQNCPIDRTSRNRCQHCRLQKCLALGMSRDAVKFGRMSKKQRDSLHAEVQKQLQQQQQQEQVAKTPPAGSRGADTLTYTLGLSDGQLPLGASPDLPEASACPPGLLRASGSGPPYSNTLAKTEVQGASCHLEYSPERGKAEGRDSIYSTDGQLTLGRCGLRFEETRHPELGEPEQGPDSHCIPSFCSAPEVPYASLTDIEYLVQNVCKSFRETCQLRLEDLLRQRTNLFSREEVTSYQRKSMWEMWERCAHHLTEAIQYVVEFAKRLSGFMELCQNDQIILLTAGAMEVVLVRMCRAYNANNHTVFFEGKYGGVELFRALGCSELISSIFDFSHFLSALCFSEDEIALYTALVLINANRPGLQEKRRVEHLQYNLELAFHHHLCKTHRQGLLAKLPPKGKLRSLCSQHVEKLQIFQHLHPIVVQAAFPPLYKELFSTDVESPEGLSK
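A Gal4/UAS one-hybrid system in insect cells: metallothionein-promoter Gal4–ROR gamma fusion plus Photinus luciferase reporter. Copper sulfate 700 uM final, 20 hr ambient incubation, luminescent detection after 10 min with reagent.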
Luc counter = Kinase-Glo luciferase inhibition (counter-screen); Q27757; Kinase-Glo luciferase, ATP luminescence, 8 min; Potency, µM (top dose mostly 38.3 µM), actives largely listed as inhibitors; 0.28% of 200,000 active; further: nearly all actives have a fitted effect of over 60% in size
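Luminescence was the read-out, taken after 8-minute incubation at ambient temperature. Luciferase turned over luciferin with 10 uM ATP in imidazole pH 7.2 buffer containing KCl, MgCl2, Tween 20 and BSA.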
Gal4-VP16 FLuc = counter-screen for ROR gamma inhibitors: Gal4-VP16 reporter; Drosophila S2 Gal4-VP16 UAS-luciferase, luminescence, 20 h; Potency, µM (top dose mostly 53.6 µM), actives largely listed as inhibitors; 3.5% of 310,000 active;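 further: Gal4-VP16 expression switched on by copper sulfate through the metallothionein promoter; nearly all actives have a fitted effect of over 50% in size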
Each line names hits and unclear results; the compound was inactive in the other large screens. The call rests on the fitted dose curve; in most records, active means well fitted curve in the direction sought with a large enough effect; inconclusive means small, poorly fitted or top-dose-only effect, or another doubt; inactive means no such curve, though single readings can be large; an effect the other way counts as inactive or inconclusive.

O=C(CNC(=O)c1ccc(Cl)cc1)N/N=C/C=C/c1ccccc1	none
Cc1cc(NC(=O)c2ccc(S(=O)(=O)N3CCOCC3)cc2)no1	none
Nc1ccc(-c2ccc3ccccc3n2)cc1	Gal4-VP16 FLuc 11µM
Nc1nnc(CC(=O)N/N=C/c2ccc(-c3ccccc3Cl)o2)s1	none
CC(Sc1nc2cc(Cl)ccc2s1)C(=O)Nc1cccc(S(=O)(=O)N2CCOCC2)c1 (configuration not stated)	RORg inh inconclusive
Cc1cccc(NC(=S)/N=C(\N)Nc2nc(C)c3ccccc3n2)c1	RORg inh 2.2µM, Gal4-VP16 FLuc 5µM
O=C(N/N=C/c1cn(-c2ccccc2)nc1-c1cc2ccccc2o1)c1ccccc1Br	RORg inh inconclusive, Gal4-VP16 FLuc 5.01µM
CCCCN(c1ccccc1)c1ncnc2c1cnn2C	none (no result: RORg inh, Gal4-VP16 FLuc)
O=[N+]([O-])c1ccc(/C=N/N/C(=N/c2ccccn2)c2ccccn2)cc1	RORg inh 11µM
COc1ccc(/C=C/C(=O)NC(=S)NCc2ccccc2)cc1OC	RORg inh 2.2µM, Gal4-VP16 FLuc inconclusive (no result: Luc counter)
O=S(=O)(Cc1cc(NCc2ccccc2)nc(-c2ccncc2)n1)c1ccccc1	none
CC(=O)c1ccc[nH]1	none
CCCNC(=O)N1N=C(c2ccc(N)cc2)c2cc3c(cc2[C@H]1C)OCO3	none
NC(=O)c1nnsc1Sc1c(C(N)=O)nnn1-c1cccc(N)c1	none
Cc1ccc(NC(=O)c2cccnc2)cc1S(=O)(=O)N(C)C	none
O=S(=O)(/C(=C/c1ccc(C(F)(F)F)cc1)c1nc2ccccc2[nH]1)c1ccccc1	RORg inh 14.1µM, Gal4-VP16 FLuc 5.62µM
CCOC(=O)CS(=O)(=O)c1nc(-c2ccccc2)cc(C(F)(F)F)n1	RORg inh 2.82µM, Gal4-VP16 FLuc 5.01µM
CNc1ccccc1C(C)(C)c1cc(-c2cc(C)cc(C)c2)no1	none
CC(C)C(=O)N1CCC(n2nccc2NC(=O)CCc2ccccc2)CC1	none (no result: Luc counter)
O=C(CN1C(=O)C2C3C=CC(C4CC34)C2C1=O)Oc1ccccc1 (configuration not stated)	none
COC(=O)C1=C(C)N(C)C(C)=C(C(=O)OC)C1c1ccc(Cl)cc1	none
N#Cc1ccccc1/C=N/Nc1nc(-c2ccccc2)c2cc(Br)ccc2n1	RORg inh 11.2µM
CCOc1ccc(-n2c(CCc3ccccc3)n[nH]c2=S)cc1	RORg inh inconclusive, Gal4-VP16 FLuc inconclusive
COc1ccc(NC(=O)c2nn(C)c3c2CS(=O)(=O)c2ccccc2-3)cc1	none (no result: Luc counter)
Cc1ccc(Cn2c(=S)[nH]c3ccc(N4CCOCC4)cc3c2=O)o1	RORg inh 3.2µM, Gal4-VP16 FLuc 4µM
CCCSCCCNC(=O)c1ccccc1NC(=O)C1=CSCCO1	none (no result: Luc counter)
COc1ccc(/C(C)=N/NC(=S)NCCc2ccccc2)cc1	RORg inh 0.282µM, Gal4-VP16 FLuc 1.12µM
COCCN(CCOC)S(=O)(=O)c1ccc(C(=O)Nc2nnc(CSC)o2)cc1	RORg inh 5µM, Gal4-VP16 FLuc 13µM
COCCn1c(=O)c(-c2ccc(Cl)cc2)nc2cncnc21	none
CCOC(=O)c1cnc2ccc(OCC)cc2c1NCc1ccccc1	RORg inh 2.82µM, Gal4-VP16 FLuc 5.01µM
Nc1nc(-c2ccccc2)cn1/N=C/c1ccccc1	RORg inh inconclusive (no result: Luc counter)
CC(=NCCCn1ccnc1)c1c(-c2ccccc2)[nH]n(-c2nc3ccccc3s2)c1=O	none
COc1ccc(OC)c(S(=O)(=O)NNC(=S)Nc2ccc3c(c2)OCO3)c1	RORg inh 10µM, Gal4-VP16 FLuc inconclusive (no result: Luc counter)
Cc1noc(C)c1CSCC(=O)N(C)CC(=O)Nc1cccc(F)c1	none (no result: Luc counter)
CC(=O)Nc1ccc(S(=O)(=O)N2CCC3(CC2)OCCO3)cc1	none (no result: Luc counter)
C=CCn1c(CCC(O)COCCC)n[nH]c1=S (configuration not stated)	none
CC1CCN(C(=O)Cn2c(SCC(=O)Nc3nccs3)nc3ccccc32)CC1	none
O=C(Cc1cccc2ccccc12)N1CCN(c2ncccn2)CC1	none
CCNC(=O)c1c(NC(=O)C2COc3ccccc3O2)sc2c1CCCC2 (configuration not stated)	RORg inh inconclusive, Gal4-VP16 FLuc 11µM
O=C1c2cccnc2C(=O)N1Cc1ccc(S(=O)(=O)N2CCN(c3ccc(Cl)cc3)CC2)cc1	none (no result: Luc counter)
Cc1cccc(C)c1NC(=S)NC1CCCCC1	RORg inh 6.31µM, Gal4-VP16 FLuc 4.47µM (no result: Luc counter)
Cc1ccc(S(=O)(=O)c2cc(C#N)c(=O)[nH]c2N)cc1	none
Cc1nc2nc(C)c(NS(=O)(=O)c3ccc(Cl)s3)c(=O)n2[nH]1	none (no result: Luc counter)
CC(NC(=O)C1CCC(CNS(=O)(=O)c2ccccc2)CC1)c1ccccc1 (configuration not stated)	none (no result: Luc counter)
Cc1ccc(-c2csc3nc(SCC(N)=O)n(Cc4ccccc4)c(=O)c23)cc1	RORg inh 11µM, Gal4-VP16 FLuc inconclusive
CCOC(=O)c1cnc(-n2nc(C)cc2C)nc1NNc1cc(-c2ccccc2)nc(C)n1	RORg inh 0.089µM, Gal4-VP16 FLuc 0.1µM
O=c1cc2[nH]c3ccccc3c(=O)n2nc1-c1ccccc1	RORg inh inconclusive
O=CN1CCN(S(=O)(=O)c2ccc(Cl)c(C(=O)O)c2)CC1	none
Cc1cc(C(F)(F)F)nn1Cc1n[nH]c(=S)n1-c1ccc(Cl)cc1	RORg inh inconclusive, Gal4-VP16 FLuc inconclusive
CC(C)(C)NC(=O)c1ccc2c(c1)N(CC(=O)N1CCCCC1)C(=O)C(C)(C)O2	none (no result: Luc counter)
CN(C)c1ncc2nc(-c3ccc(Cl)cc3)c(=O)n(CCC#N)c2n1	none (no result: Luc counter)
CCCCCCCc1cc2c(cn1)=C(OC)C(C)(OC(C)=O)C(=O)C=2Cl (configuration not stated)	none
O=c1cc(O)nc(-c2ccc(Cl)cc2)s1	none
C/C(=N\NC(=O)COc1ccccc1-c1ccccc1)c1cccnc1	none
S=c1nc(-c2csc3c2CCCC3)[nH][nH]1	RORg inh 3.98µM, Gal4-VP16 FLuc 11.2µM
CC(=O)N1CCC2(CC1)CCN(C(=O)Nc1cccc(F)c1)CC2	none
COc1ccccc1N(CC(=O)Nc1ccc2c(c1)OCCO2)S(=O)(=O)c1ccc(C)cc1	none (no result: Luc counter)
O=C(NCC1CCCO1)c1ccc2nc(N3CCCCC3)sc2c1 (configuration not stated)	RORg inh 7.08µM, Gal4-VP16 FLuc inconclusive
CCN(CC)c1nc(C)c(C(=S)Nc2cc([N+](=O)[O-])ccc2Cl)s1	RORg inh 3.2µM
COc1ccc(OCC(=O)NNC(=S)NC(=O)C2CC2)cc1	none (no result: Luc counter)
O=C(Cc1ccccc1)c1nnc(-c2ccccc2)o1	none
CC(C)c1ccc(/C=C(\NC(=O)c2ccccc2)C(=O)NCCN2CCOCC2)cc1	none (no result: Luc counter)
O=C(O)c1ccc(/C=N/NC(=S)NCCN2CCOCC2)cc1	none
Cc1c(C(=O)Nc2nc3ccccc3[nH]2)oc2c(Cl)cccc12	Gal4-VP16 FLuc 6.31µM
C/C(=N\NC(=O)c1cc(C)oc1C)c1ccc2ccccc2c1	RORg inh 2.24µM (no result: Luc counter)
